# The list is not random: actives were taken first. Their share in the collection is about 3.4%.
# ERa coact inh – ERα–SRC-1 coactivator interaction inhibitors, primary screen, biochemical, TR-FRET, ERα LBD, estradiol-bound; Estrogen receptor (Homo sapiens), P03372; TR-FRET ER-alpha LBD / SRC-1 peptide; 86,000 compounds, 1.7% hits; inhibition, % at 25.6 µM; in the data active means inhibition above about 50%;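 further: 0% = receptor plus peptide control and 100% = peptide only without receptor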
# FAK inh – FAK kinase inhibitors, primary screen, biochemical; Focal adhesion kinase 1 (Homo sapiens), Q05397; biochemical FAK kinase activity assay; inhibition, %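 (tested at 7 µM)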; 97,000 compounds, 0.84% hits; in the data active means inhibition above about 19%;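 further: 0% = DMSO and 100% = reference compound high control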
# ERb coact inh – inhibitors of ERβ-SRC1 coactivator interaction, primary screen, biochemical, TR-FRET, ERβ LBD, SRC-1 peptide | inhibition, % at 25.6 µM | 86,000 compounds, 1.3% hits | TR-FRET ER-beta LBD / SRC1-Cy5 peptide binding; receptor agonist-loaded with 1 µM estradiol;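 active means compounds whose percent inhibition of the receptor-coactivator binding signal exceeds about 50% in the single-dose screen, limit read from the data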;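 further: 0% = receptor plus peptide wells without compound and 100% = peptide-only wells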
# LYP inh 2 – PTPN22 phosphatase inhibitors, primary screen, biochemical, DiFMUP fluorescence, 2 µM. Tyrosine-protein phosphatase non-receptor type 22 (Homo sapiens), Q9Y2R2. recombinant LYP catalytic domain. inhibition, % at 2 µM. 96,000 compounds, 0.21% hits. AID 640, 2007;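 active means inhibition at 2 µM at or above a set limit, the screen mean plus 3 SD, cut at about 24% in these data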;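 further: 0% = DMSO with enzyme and 100% = enzyme fully blocked by orthovanadate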
# PTPN22 act – LYP phosphatase activators, primary screen, biochemical, DiFMUP fluorescence, 2 µM. recombinant LYP; 0 = plate median, 100 = signal doubled. 96,000 compounds, 0.11% hits. activation, % at 2 µM. AID 697, 2007;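 active means activation at 2 µM above a set limit, the mean plus 5 SD, cut at about 37% in these data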
# ERa coact pot – enhancers of ERα–SRC-1 coactivator binding, primary screen, biochemical, TR-FRET, ERα LBD, low estradiol; Estrogen receptor (Homo sapiens), P03372; TR-FRET ERalpha-LBD/SRC-Cy5 coactivator binding, 2 h; 100 = basal binding, no effect; coactivator binding (% of control), % at 25.6 µM; 86,000 compounds, 1.3% hits; AID 639, 2007; in the data active means activity above about 200%;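 further: binding measured in presence of low estradiol as agonist stimulus; 0% = peptide alone without receptor and 100% = receptor with peptide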
# * marks the source's active call; other numbers are inactive results; . = no result shown; [ ] = remark or other dose.
SMILES,ERa coact inh,FAK inh,ERb coact inh,LYP inh 2,PTPN22 act,ERa coact pot
Cn1c(-c2ccc(C=O)s2)nc2c3ccccc3c3ccccc3c21,32,-4,-1,18,-16,364*[fluorescence artefact?]
CC(NC(=O)c1ccccc1NC(=O)c1ccco1)c1ccccc1 (configuration not stated),34,2,12,-2,3,241*[fluorescence artefact?]
Cc1cc2cc(CNC(=O)Nc3cccc(Cl)c3)ccc2n1C,20,5,15,-9,8,215*[fluorescence artefact?]
Cc1c(Br)c([N+](=O)[O-])nn1C(C)C(=O)Nc1ccc2c(c1)OCO2 (configuration not stated),.,-1,.,1,1,.
Cc1ccc(S(=O)(=O)Cc2ccc(C(=O)O)o2)cc1,69*,5,76*,14,-13,25
O=C1CCSc2ccc(Cl)cc2N1Cc1ccc(Cl)cc1,.,-2,.,12,-6,.
C=CCn1c(CNC(=O)CCC)nc2ccccc21,4,2,-2,10,-8,119
Cc1ccc(S(=O)(=O)C(C)C(=O)c2ccc3c(c2)OCCO3)cc1 (configuration not stated),7,0,-9,12,-10,108
CCC(=O)Oc1c(-c2ccccc2)c2nc3ccccc3nc2c2ccccc12,39,0,47,10,-10,221*[fluorescence artefact?]
Cc1ccc(F)cc1NC(=O)c1cccc2nccnc12,2,5,-21,10,-6,370*
Nn1c(SCC(=O)Nc2cccc(F)c2)nnc1C1CCCCC1,17,-2,1,7,-8,71
C=C(C)C(=O)Nc1ccc(OC(F)(F)C(F)F)c(NC(=O)C(=C)C)c1,-38,-3,-14,-12,15,210*
COc1ccc(OCCOC(=O)c2ccc(-n3cnnn3)cc2)cc1,-5,0,1,11,-12,101
COc1ccc2nc3oc(C(=O)N4CCC(C(N)=O)CC4)cc3cc2c1,-1,-2,4,-3,1,119
COc1cc(-c2nnc(SCc3cc(=O)oc4cc(O)c(O)cc34)o2)cc(OC)c1OC,.,5,.,31*,-32,.
Cc1cc(NC(=O)c2ccc(Cn3nc(C)c(Br)c3C)o2)no1,10,3,9,5,-6,102
Cc1ccc(C(C(=O)NC(C)(C)C)N(Cc2ccco2)C(=O)CCC(=O)Nc2nccs2)cc1 (configuration not stated),-8,0,-7,-13,14,99
COc1ccc(-c2csc3ncnc(NCCN4CCOCC4)c23)cc1,8,4,8,2,-2,96
COc1ccc(/C=N/NC(=O)c2cc(-c3ccc(C)cc3C)nc3ccccc23)cc1COC(C)=O,.,-11,.,3,-1,.
CCN(CC)CCOC(=O)C1c2ccccc2Oc2ccccc21,-12,6,74*[fluorescence artefact?],-2,-1,105
CC(=O)NC12CC3CC(C1)CC(C(=O)OCC(=O)Nc1ncc(Cl)c(C)c1Cl)(C3)C2,74*[fluorescence artefact?],.,60*,.,.,49
Cc1ccc(NS(=O)(=O)c2ccc(OCC(=O)NCc3ccco3)cc2)cc1,-12,-1,-7,-16,16,97
Cn1cnnc1SCC(=O)Nc1ccc2nc(SCc3ccccc3)sc2c1,-36,1,10,4,-4,366*[fluorescence artefact?]
Cc1cccc2sc(NC(=O)C3c4ccccc4Oc4ccccc43)nc12,.,8,.,-1,5,.
O=C(Nc1ccc2snnc2c1)N1CCN(c2ccccc2)CC1,-21,-8,-42,0,3,627*[fluorescence artefact?]
SMILES,ERa coact inh,FAK inh,ERb coact inh,LYP inh 2,PTPN22 act,ERa coact pot
CN(C)S(=O)(=O)N1CCN(C(=O)c2cccs2)CC1,-2,-1,10,-8,5,119
C=CCn1cnc2scc(-c3ccc(C)cc3)c2c1=O,-3,1,5,-8,5,90
COc1cccc(NC(=O)c2nnn(Cc3ccc(Br)cc3F)c2N)c1,-3,.,-24,.,.,270*
CCCCCNC(CC(=O)Nc1ccc(OC)cc1)C(=O)O (configuration not stated),-7,.,1,.,.,788*[fluorescence artefact?]
O=C(Nc1ccc2oc(-c3cccnc3)nc2c1)c1cccnc1,4,1,6,6,-6,128
CN(CCOc1ccc(-c2ccn(S(=O)(=O)c3cccc4ccccc34)n2)cc1)c1ccccn1,.,-5,.,10,-7,.
O=C(CC1C(=O)N(c2ccccc2)C(=O)N1C1CCCCC1)Nc1ccccc1 (configuration not stated),4,-2,6,0,3,114
Clc1ccc(-c2nc3n(n2)Cc2ccccc2-3)cc1,21,6,16,-1,1,289*
